Values joined by “and” are separate entries in the source; they are usually repeats but may differ in a detail not shown here. Equal values may be shown once. Compounds without any hit were thinned out: in the full panel of roughly 83,000, 20% have a hit.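 The endpoint reported here, percent growth, reads 100 for growth as untreated, 0 for no net growth and -100 for all cells dead.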 Active and inactive are the calls of the source. The calls were made as follows: active = growth percent below 10; inactive = the rest.
How the values were obtained:
Test in all cases: NCI-60 one-dose screen, 48 h (100 = growth as untreated, 0 = no growth, -100 = all killed)
Conditions in all cases: 10 µM unless noted
SK-MEL-2 melanoma = test system: SK-MEL-2 melanoma
EKVX NSCLC = test system: EKVX NSCLC
SN12C renal = test system: SN12C renal
TK-10 renal = test system: TK-10 renal
ACHN renal = test system: ACHN renal
CAKI-1 renal = test system: CAKI-1 renal
A498 renal = test system: A498 renal
CCRF-CEM leukemia = test system: CCRF-CEM leukemia
MOLT-4 leukemia = test system: MOLT-4 leukemia
SR leukemia = test system: SR leukemia
RPMI-8226 leukemia = test system: RPMI-8226 leukemia
OVCAR-8 ovarian = test system: OVCAR-8 ovarian
OVCAR-5 ovarian = test system: OVCAR-5 ovarian
OVCAR-4 ovarian = test system: OVCAR-4 ovarian
IGROV1 ovarian = test system: IGROV1 ovarian
OVCAR-3 ovarian = test system: OVCAR-3 ovarian
HS 578T breast = test system: HS 578T breast
NCI/ADR-RES ovarian = test system: NCI/ADR-RES ovarian
SK-OV-3 ovarian = test system: SK-OV-3 ovarian
UO-31 renal = test system: UO-31 renal

| SMILES | growth (SK-MEL-2 melanoma) | growth (EKVX NSCLC) | growth (SN12C renal) | growth (TK-10 renal) | growth (ACHN renal) | growth (CAKI-1 renal) | growth (A498 renal) | growth (CCRF-CEM leukemia) | growth (MOLT-4 leukemia) | growth (SR leukemia) | growth (RPMI-8226 leukemia) | growth (OVCAR-8 ovarian) | growth (OVCAR-5 ovarian) | growth (OVCAR-4 ovarian) | growth (IGROV1 ovarian) | growth (OVCAR-3 ovarian) | growth (HS 578T breast) | growth (NCI/ADR-RES ovarian) | growth (SK-OV-3 ovarian) | growth (UO-31 renal) |
| --- | --- | --- | --- | --- | --- | --- | --- | --- | --- | --- | --- | --- | --- | --- | --- | --- | --- | --- | --- | --- |
| O=C1CCN(Cc2ccccc2)C(=S)N1 | 107% (inactive) and 103% (inactive) | 111% (inactive) and 118% (inactive) | 104% (inactive) and 95.6% (inactive) | 106% (inactive) and 89.6% (inactive) | 104% (inactive) and 97.3% (inactive) | 101% (inactive) and 96.1% (inactive) | 94.6% (inactive) | 86.3% (inactive) and 98.4% (inactive) | 78.2% (inactive) and 98.5% (inactive) | 65.4% (inactive) and 101% (inactive) | 94.5% (inactive) and 102% (inactive) | 106% (inactive) and 107% (inactive) | 106% (inactive) and 101% (inactive) | 100% (inactive) | 92.4% (inactive) and 91.5% (inactive) | 123% (inactive) and 103% (inactive) | 114% (inactive) and 81.7% (inactive) | 106% (inactive) and 103% (inactive) | – | – |
| COC(=O)c1nc(N)nc(C(=O)OC)c1C(=O)c1ccc(OC)cc1 | 108% (inactive) and 77.3% (inactive) | 101% (inactive) and 59.3% (inactive) | 113% (inactive) and 78.5% (inactive) | 105% (inactive) and 92.8% (inactive) | 104% (inactive) and 52.9% (inactive) | 94.8% (inactive) and 73.6% (inactive) | 133% (inactive) and 141% (inactive) | 104% (inactive) and 39.7% (inactive) | 136% (inactive) and 12.8% (inactive) | 90.2% (inactive) and 22.8% (inactive) | 107% (inactive) and 32.6% (inactive) | 105% (inactive) and 55.1% (inactive) | 121% (inactive) and 87.5% (inactive) | 105% (inactive) and 37.6% (inactive) | 106% (inactive) and 66.6% (inactive) | 117% (inactive) and 70.1% (inactive) | 105% (inactive) and 81.2% (inactive) | 105% (inactive) and 37.4% (inactive) | 106% (inactive) and 83.3% (inactive) | – |
| CN(C)c1ccc(/C=C(\C#N)c2ccccc2)cc1 | -36% (active) and 11.7% (inactive) and 22.8% (inactive) | 53.9% (inactive) and 45.7% (inactive) and 56.9% (inactive) | 66.5% (inactive) and 62.2% (inactive) and 39.1% (inactive) | 57.8% (inactive) and 43.1% (inactive) and 54.9% (inactive) | 50.3% (inactive) and 65.3% (inactive) and 52.2% (inactive) | 41.1% (inactive) and 43.3% (inactive) | 63.6% (inactive) and 29.8% (inactive) and 0.464% (active) | -17.2% (active) and 23.6% (inactive) and 6.64% (active) | 25.2% (inactive) and 35.6% (inactive) and 34.9% (inactive) | -18.5% (active) and 14.1% (inactive) and 8.15% (active) | -23% (active) and 37.2% (inactive) and 10.1% (inactive) | 26.9% (inactive) and 43.7% (inactive) and 38% (inactive) | 41.5% (inactive) and 62.4% (inactive) and 55.4% (inactive) | 48.4% (inactive) and 61.8% (inactive) and 78.6% (inactive) | -39.9% (active) and 52.4% (inactive) and 43.5% (inactive) | -57.9% (active) and 11.6% (inactive) and -12.2% (active) | 28.3% (inactive) and 56.2% (inactive) and 28.9% (inactive) | -41.2% (active) and 13.3% (inactive) and 20.9% (inactive) | 30.9% (inactive) and 32.4% (inactive) and 29.9% (inactive) | – |
| O=S1(=O)CC(Br)C(Br)C1 (stereo unspecified) | 82.4% (inactive) and 83.3% (inactive) | 93.9% (inactive) | 93.2% (inactive) and 88.3% (inactive) | 40% (inactive) and 63.8% (inactive) | 42.2% (inactive) and 69.8% (inactive) | 45.1% (inactive) and 65.5% (inactive) | 112% (inactive) | 33.7% (inactive) | 61.3% (inactive) and 68.6% (inactive) | 53.6% (inactive) | 85.5% (inactive) and 82.5% (inactive) | 62.7% (inactive) and 88.9% (inactive) | 96.4% (inactive) and 108% (inactive) | 63.1% (inactive) and 96% (inactive) | – | 50.3% (inactive) and 75.7% (inactive) | 91.4% (inactive) and 89.7% (inactive) | 68.5% (inactive) and 110% (inactive) | – | – |
| CCN(CC)CCc1nc(-c2ccccc2)no1 | 98% (inactive) and 104% (inactive) | 90.6% (inactive) and 98.4% (inactive) | 68% (inactive) and 80.8% (inactive) | 85.1% (inactive) and 107% (inactive) | 83.2% (inactive) and 110% (inactive) | 92.3% (inactive) and 88.2% (inactive) | – | 44.2% (inactive) and 90.8% (inactive) | 101% (inactive) | – | 60.9% (inactive) and 98.7% (inactive) | 83.9% (inactive) and 94.4% (inactive) | 98.6% (inactive) and 114% (inactive) | 76.7% (inactive) and 103% (inactive) | 78.7% (inactive) and 112% (inactive) | 73.2% (inactive) and 112% (inactive) | 98% (inactive) | 89.8% (inactive) and 99.4% (inactive) | 98.2% (inactive) and 99.6% (inactive) | 65.9% (inactive) and 68.2% (inactive) |
